± gives the standard deviation of the averaged measurements. The full ranking holds about 25,000 sequences; the median of “ln(normalized median fluorescence intensity)” is about 7.9, and the highest 2% start at about 11. For the sample, the highest values were picked, then their nearest neighbours and some sequences at random.
Tested on: PfAP2-I AP2 domain 3 (GST-tagged)
Experiment: gcPBM binding intensity (ln(normalized median fluorescence intensity)); higher = stronger DNA binding
Procedure, shortened: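 DNA-binding domains from P. falciparum, fused to GST and produced in E. coli, were put on an Agilent 4 × 180k double-stranded probe array for 1 h in 1× PBS holding 1% milk, 0.2 mg/ml BSA, 0.5% salmon testes DNA and 0.03% Triton X-100. Probes were primer-extended, 36 bp long and drawn from intergenic genomic regions, with negative controls included. After Alexa488 anti-GST antibody detection and a 488 nm scan, binding intensity was set as the highest Masliner-normalised natural-log median intensity across replicate spots of either probe orientation.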

Sequence | gcPBM binding intensity (ln)
ATTTCTCAATCGTAATGTACAAAAAAAAGGGAAAAG [XGTACX_site2781] | 7.9 ± 0.58
CATATAAAAATGTGCACACACACACCGATATATATT [CACACA_site4940] | 9.59 ± 0.17
AAAAGGAAAATACTAGCACACAATATATAATAAACA [CACACA_site285] | 7.99 ± 0.49
TTTTCTTAAAAAATCAAACACACATATATATATACA [CACACA_site2297] | 7.6 ± 0.51
TTAATAATTAATTATAGTACACATTTATATTAATAA [XGTACX_site190] | 7.915 ± 0.064
ATTATTATATAGTGTGCATGCAATATTAATAAAACC [TGCATGCA_site245] | 8.79 ± 0.52
TTATTCATATTATCATGTACTTATATATATTGTCAT [XGTACX_site2231] | 7.72 ± 0.55
AAAAATGGAATTATCTGTACATATATAGTTTTTAAA [XGTACX_site5580] | 7.44 ± 0.33
TTATATTATATATATAGTACACATGTAATATTTCAA [XGTACX_site1791] | 7.76 ± 0.35
ATTTTATTTTCATATGAACACACATATATATATTAT [CACACA_site8741] | 8.35 ± 0.45
AATATGTAAATATGGGTGCTTTAAAATATATTCATT [GTGCAC_site9583] | 11.1 ± 0.66
AGGATATATAATTAAGTGCATTAATTCAAAATAAAA [GTGCAC_site9702] | 11.5 ± 0.54
AAATATTTATAGGTTTGTACTTATAAATAAAAAAAA [XGTACX_site7360] | 7.83 ± 0.41
CATATGCATACTATACGTACATATGTATATAATATA [XGTACX_site7738] | 8.03 ± 0.42
AAGGATATAACATACACACACACACGGATATAAATA [CACACA_site7867] | 7.91 ± 0.6
ACTAACATATATTCAACACACATATACCTTCAACCC [CACACA_site3011] | 7.94 ± 0.72
AAAAAAAATTATATTTGTACGCATTAAAAAATCTAA [XGTACX_site1616] | 7.64 ± 0.26
AATTTATTAAAAAAATGTACTTATTTTTTTGTATAA [XGTACX_site5844] | 7.61 ± 0.11
GTATTTATAATACGGCGTACATAAAAAAAAAAAAAA [XGTACX_site3705] | 8.14 ± 0.45
TATATATATATGTAATGTACATAAATTTTATACCTT [XGTACX_site6991] | 9.27 ± 0.53
AATTGTGCATTATATTGTACACGTGTTGTATATATT [XGTACX_site975] | 11.1 ± 0.4
TGAATAAATAAACACACACACATATATATATCTGTA [CACACA_site4184] | 7.59 ± 0.4
AAAAAAATAAGGTGCACACAAAAAAAAAAAAAAAAA [CACACA_site812] | 10.9 ± 0.71
GATATAGATATTAATTGTACATATTATTTATTGTTA [XGTACX_site846] | 7.62 ± 0.36

Sequence | gcPBM binding intensity (ln)
TATTATTATTGTTGATGTACATTTAATATAATATAT [XGTACX_site4482] | 7.7 ± 0.38
CCATCTTTTTTACGATGTACAAGTATAAGGTATACG [XGTACX_site2697] | 7.76 ± 0.46
AAAAAAGACCATGTTAGTACATAAGATTTTTTTCAT [XGTACX_site4298] | 7.53 ± 0.57
TGTATGTATAATTGAGTGCACAGAAAAAAAAAAGAA | 11 ± 0.13
GGAAACCCTCCCAAATGTACTTTTATAAAAAAATAC [XGTACX_site5502] | 8.2 ± 0.6
CTTAAACTTTTAAATACACACATACAGACATACACA [CACACA_site6401] | 8.055 ± 0.021
ATTTATATGCACCATTGTACGTTTTATAAAGTTTGG [XGTACX_site3755] | 11.6 ± 0.83
AAAAAAAAAAAAAGTACACACTTTTGCGTACATGTA [CACACA_site7449] | 8.06 ± 0.63
TGTTATTAAAATATAGTGCATAATTAACCATTATAA [GTGCAC_site9594] | 10.8 ± 0.65
TGTTCTATTCTATTATTATTTACAAATTATAAATAA [GTGCAC_negctrl_site232] | 7.89 ± 0.37
AAATAAAGAATATAAATACACACTTAAATATATATT [CACACA_site4007] | 7.58 ± 0.61
ATATATATTATATATAGTACTTTTTTGCGCAAATAT [XGTACX_site6849] | 8.08 ± 0.44
ATATATATATATAATGCACACATTATGAATTATGTA [CACACA_site3384] | 11.3 ± 0.26
CATATAATTTTATGGGTGCATTTTTTTGTAAGACCA | 10.1 ± 0.58
GAAATAATTCGATGTGCATGTAACGTTTCCCCAAAG [TGCATGCA_site122] | 8.58 ± 0.54
TATGTATTAATGAGAACATGCAAAATAATAAACAAT [TGCATGCA_site362] | 8.45 ± 0.59
ATTGATTATTTTCTAGTGCATAAAATAATTTTTTTT | 10.5 ± 0.51
AAAAAATAGAATATAAAAATAAAGGAATTAAATTAA [XGTACX_negctrl_site420] | 7.33 ± 0.75
AAAAAATATTATATATGTACATAATATTTTTTTTTT [XGTACX_site5909] | 7.47 ± 0.39
TAATTAATTTATTAGTTGCACTGTACCATTAGAGTA | 9 ± 0.11
ATTTTCTTTCTATGCACACGCACGTATTTGCACCCA [CACACA_site3350] | 11.5 ± 0.39
TTTTCAATTAATAATACACACATGTATTTATTATTA [CACACA_site5774] | 7.83 ± 0.34
GTTATTGAAAAAATAGTGCAATATAACAAAGTAAAA | 11.4 ± 0.52
TTCCTTTGTTGTCGTTGTACTTATATGGTTATAATT [XGTACX_site3082] | 8.29 ± 0.64

Sequence | gcPBM binding intensity (ln)
TTTTTAAAATATTTAACACACAATTATAATGCATAA [CACACA_site3932] | 8.885 ± 0.035
ATGTTAATTAATGAGGTGCATTGAATATTTCAATAA | 10.9 ± 0.73
TCTATTTTTTATATGGTGCATTGTTCTTATTAATAT [GTGCAC_site9392] | 10.8 ± 0.71
TATTTATATGTATATACATGCACATATATATGAAAC [TGCATGCA_site1005] | 8.35 ± 0.57
ATATGTATGTATTTATTATTGTGCATTGTATTTATA [CACACA_negctrl_site664] | 9.36 ± 0.38
AATCACAACGAACACACACACAAAAAAAAAAAAAAA [CACACA_site6790] | 7.96 ± 0.54
ATAATAAATTCTACGCGTACAAAACCATGAACATTA [XGTACX_site7505] | 8.02 ± 0.38
TATACTGTCAATTCTACACACCATAGGGGGAGCATA [CACACA_site1875] | 9.22
ACTTTAACCTGAACGGTGCATAAAATTTTGGCATTA | 10.9 ± 0.35
TTCATTTTATTTTAAGTGCATATTTTTATTTTTTTG | 8.82 ± 0.099
TTAAAAAACTATAATACACACCAAAAATATGCACAT [CACACA_site7079] | 9.44 ± 0.7
TTTTTTTTTTTTTTTGTGCACAATTATTTCAATTTT [GTGCAC_site9884] | 10.9 ± 0.79
ATATATTTTTAAAAAAATTAAGAATTTTACATCTCC [CACACA_negctrl_site1450] | 7.59 ± 0.65
TTATAAAAAAAAAAAAAAAAAAAAACCAATATAATA [CACACA_negctrl_site968] | 7.3 ± 0.48
GATATATAATATAATACACACATTTTATGAATGTAA [CACACA_site24] | 7.66 ± 0.32
AATAAGTAACAAAATACACACATATAGGTAATTATA [CACACA_site6949] | 7.62 ± 0.59
TATATATATAAATACACACACACCGTCCGTGTTAAA [CACACA_site5623] | 8.54 ± 0.53
AAATTTAATTTTATATCACACATTAAATTTTAATGG [CACACA_site4251] | 7.65 ± 0.58
TTTTTCATTTAGCTTTTACACACTATATATTATTGA [CACACA_site7888] | 7.94 ± 0.86
ATGTTATTAATAATTGCACACATTTTTTTTTTTTTT [CACACA_site3920] | 9.12 ± 0.23
AAATAAAAATTAAAAAAATAGAAACGAATTGAATGC [TGCATGCA_negctrl_site365] | 7.83 ± 0.64
GAAACTATGTAATGCACACCAAAATAAAATTATTAA [CACACA_site1904] | 10.9 ± 1
TATAAATTAAAATGTGTGCACTAAATTGAAATAGAA | 11.5 ± 0.53
ATTTACCCTTGCCATGCACACTTTTTTATAGAAAAT [CACACA_site5857] | 8.95 ± 0.44

Sequence | gcPBM binding intensity (ln)
ATATATAAATATATTTGTACATATAATATGTATTAT [XGTACX_site8820] | 7.75 ± 0.47
ATGCACTCATTGTGCACACGCATATTACGAAAAGAA [CACACA_site2638] | 10.6 ± 0.18
GTTAGGATAGATTAGACATGCACATAAATGCACTTC [TGCATGCA_site561] | 11.1 ± 0.34
TATAATGTATGTAGTGCACACCTCTATAATATATTA [CACACA_site8560] | 10.9 ± 0.64
ACATATATTGTACATACACACCTATATAAATATCCT [CACACA_site7503] | 8.24 ± 0.54
ATATAATATTTTAGAGTGCACCGATAACAATAAATA [GTGCAC_site9754] | 10.4 ± 0.17
TTACAAAAATGTGGTTGTACACAAACAAAAAAAATA [XGTACX_site8506] | 8.35 ± 0.29
CATATAAATATTTGTGCACACAATTATTAATAATTA [CACACA_site3884] | 11.3 ± 0.23
TAAATCAAAATAATTTAACACACAATTTTAATACTG [CACACA_site8744] | 7.34 ± 0.54
ATGATATGCAATTTAGTGCATAACAAAATTGGTATA | 10.9 ± 0.49
AAAAATAAAAGGTGTGCACACAAAAATATATATATA [CACACA_site8507] | 9.74 ± 0.26
ATTATGCACGGACACACACACACACCCCTAAAAAAT [CACACA_site5426] | 10.4 ± 0.49
TTTTTGTTATTATGTGTGCACATATATATATATATA | 10.3 ± 0.31
ATTATTTGTTTAATGAGTACGAAGACAAATTTTACC [XGTACX_site5223] | 8.12 ± 0.49
ATCTATGATATATACACACACATGTATAAATAAATA [CACACA_site7012] | 7.75 ± 0.47
TTTTACATATACATGTGTACATAACAAAGAATGTTT [XGTACX_site2406] | 7.88 ± 0.57
ATATTGTTATATGTTTGTACATATTTTTTATATTTT [XGTACX_site6834] | 7.7 ± 0.64
TTTTTTTTTTTTTTCTGTACTTAAAAAGGGGGAGAA [XGTACX_site3799] | 8.79 ± 0.7
TATTATAATATTTATACACACATAATTTTGATAAAT [CACACA_site583] | 7.68 ± 0.4
ATATGCATAAAAAGAGGTACACATAAAATATATATA [XGTACX_site5864] | 8.19 ± 0.64
AGCAATTTGGGGTGTACACACACCTTATTTAAATTA [CACACA_site1157] | 8.23 ± 0.22

Reference: the supplement of paper PMC11417369
